These results are taken from PubChem BioAssay (NCI).

Experiment in all cases: NCI-60 one-dose screen, 48 h (100 = growth as untreated, 0 = no growth, -100 = all killed)
In one test the test system is NCI-H322M lung. Particulars: 10 µM unless noted.
The test system of a further test is COLO 205 colon. Particulars: 10 µM.
The test system of a further test is K-562 leukemia. Particulars: 10 µM unless noted.
For the next test, the system named is HT29 colon. Particulars: 10 µM unless noted.
For a further test, the system named is U251 CNS. Particulars: 10 µM unless noted.
In another test the test system is CCRF-CEM leukemia. Particulars: 10 µM unless noted.
A further test deals with SR leukemia. Particulars: 10 µM.
A further test relates to OVCAR-5 ovarian. Particulars: 10 µM unless noted.
Another test relates to IGROV1 ovarian. Particulars: 10 µM.
The subject of a further test is OVCAR-3 ovarian. Particulars: 10 µM unless noted.
The subject of another test is HOP-92 NSCLC. Particulars: 10 µM unless noted.
The next test deals with NCI-H522 lung. Particulars: 10 µM unless noted.
A further test has as its system PC-3 prostate. Particulars: 10 µM unless noted.
The test system of another test is SK-MEL-5 melanoma. Particulars: 10 µM unless noted.
Another test deals with CAKI-1 renal. Particulars: 10 µM unless noted.
In another test the test system is RPMI-8226 leukemia. Particulars: 10 µM unless noted.
A further test relates to HS 578T breast. Particulars: 10 µM unless noted.
The next test has as its system EKVX NSCLC. Particulars: 10 µM unless noted.

Compounds without any hit were thinned out: in the full panel of roughly 83,000, 20% have a hit.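 Growth was measured after 48 h exposure to one concentration of compound in 96-well plates. Values under 10 count as active.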 Unmarked numbers belong to inactive results. The source made the active and inactive calls.

With `Cc1cc(NC(=O)NCCOc2ccc(N3C(N)=NC(N)=NC3(C)C)cc2Cl)ccc1S(=O)(=O)F`, the growth in the test with NCI-H322M lung is 43.4%; with COLO 205 colon, 35.3%; in the test on K-562 leukemia, 13%; in the test with HT29 colon, 9.65% (active); in the test with U251 CNS, 10.7%; in the test with CCRF-CEM leukemia, 18.6%. For the same compound, the growth is 34.8% in the test on SR leukemia, 26.6% with OVCAR-5 ovarian, 32.5% with IGROV1 ovarian and 53.2% in the test on OVCAR-3 ovarian.
Consider `CCC[CH2][Sn]1([CH2]CCC)[O]C(=O)c2cccc([N+](=O)[O-])c2C(=O)[O]1`, for which the growth was -91.7% (active) with HOP-92 NSCLC; -94.8% (active) in the test on NCI-H522 lung; -12.3% (active) in the test on K-562 leukemia; -75% (active) in the test with HT29 colon; -67.5% (active) with PC-3 prostate; -89.8% (active) in the test on SK-MEL-5 melanoma. In addition, the growth is -93.4% (active) in the test on CAKI-1 renal; -47.7% (active) in the test on CCRF-CEM leukemia; -31.6% (active) in the test with SR leukemia; -40.5% (active) in the test on RPMI-8226 leukemia; -95.6% (active) in the test on OVCAR-5 ovarian; -76% (active) with IGROV1 ovarian. Besides, the results for the growth in the test on OVCAR-3 ovarian and in the test on HS 578T breast were -99.3% (active) and -11.6% (active), respectively.
On to `O=C(CF)N(O)c1ccc(/C=C/c2ccccc2)cc1`, for which the growth in the test on NCI-H322M lung was 71.4%; in the test on NCI-H522 lung, 60.6%; in the test with COLO 205 colon, 68.8%; with K-562 leukemia, 45.4%; in the test with HT29 colon it was 57.6%; in the test on U251 CNS, 35.6%. The growth was 77.1% in the test on SK-MEL-5 melanoma; 98.5% with EKVX NSCLC; 13.5% in the test on CCRF-CEM leukemia; 82.6% in the test on OVCAR-5 ovarian; 40.8% in the test on IGROV1 ovarian; 23.9% in the test on OVCAR-3 ovarian. In addition, the growth in the test with HS 578T breast is 99%.
`CC(=O)OC1CCC2(C)C(=CCC3C4CC(CN5CC5)C(=O)C4(C)CCC32)C1` (stereo not given): the growth is 92.1% in the test on HOP-92 NSCLC; 89.2% in the test with COLO 205 colon; 85.2% in the test with HT29 colon; 99.1% with SK-MEL-5 melanoma; 88% with CAKI-1 renal; 22.9% with SR leukemia. Moreover, the growth with RPMI-8226 leukemia is -17% (active); with OVCAR-5 ovarian, 97.7%; with IGROV1 ovarian, 89.2%; with OVCAR-3 ovarian, 112%.
On to `c1ccc(CCN2CCCCC2Cc2ccccc2)cc1` (stereo not given), for which the growth with NCI-H322M lung was 78.5%; in the test with K-562 leukemia, 101%; with HT29 colon, 72.8%; in the test with U251 CNS, 98.5%; in the test with PC-3 prostate, 103%; in the test on SK-MEL-5 melanoma it was 94.8%. For the same compound, the growth was 93.4% with EKVX NSCLC, 101% in the test with CAKI-1 renal, 88.5% in the test with SR leukemia and 103% in the test with OVCAR-3 ovarian.
On to `C[CH2][Pb]([CH2]C)([CH2]C)[O]C(=O)COC`, for which the growth in the test on NCI-H322M lung is -11.1% (active); with COLO 205 colon, -7.82% (active); in the test with K-562 leukemia it was 0.215% (active); in the test on HT29 colon it was 0.481% (active); in the test with U251 CNS, -12.1% (active); in the test with PC-3 prostate, 14.1%. Moreover, the growth in the test on OVCAR-5 ovarian was -4.48% (active); in the test on IGROV1 ovarian, -13% (active); in the test on HS 578T breast, -2.8% (active).
In the case of `CC(=O)O[C@H]1C[C@H](O[C@H]2[C@@H](O)C[C@H](O[C@H]3[C@@H](O)C[C@H](O[C@H]4CC[C@@]5(C)C(CCC6C5C[C@@H](O)[C@]5(C)[C@@H](C7=CC(=O)OC7)CC[C@]65O)C4)O[C@@H]3C)O[C@@H]2C)O[C@H](C)[C@H]1O[C@@H]1O[C@H](CO)[C@@H](O)[C@H](O)[C@H]1O` (stereo not given in full), the growth with HOP-92 NSCLC is -15.1% (active); with COLO 205 colon, -74.2% (active); in the test on HT29 colon it was -86% (active); in the test with U251 CNS, -100% (active); in the test with PC-3 prostate, -6.71% (active); with SK-MEL-5 melanoma it was -100% (active). Besides, the growth was -98.3% (active) in the test on EKVX NSCLC; -94.4% (active) in the test with CAKI-1 renal; -23.5% (active) with CCRF-CEM leukemia; -31% (active) with SR leukemia; -0.309% (active) in the test with RPMI-8226 leukemia; 7.96% (active) in the test with IGROV1 ovarian. In the test with OVCAR-3 ovarian, the growth was -100% (active).
For `Cc1nnc([S-])s1.[Au+].c1ccc([PH+](c2ccccc2)c2ccccc2)cc1`, the growth in the test on NCI-H322M lung is 84.2%; with HOP-92 NSCLC, -76.6% (active); with NCI-H522 lung it was -75.3% (active); with COLO 205 colon, -31.7% (active); with K-562 leukemia, 1.12% (active); in the test on HT29 colon, 12%. Moreover, the growth was -59.9% (active) in the test on U251 CNS; 15.4% in the test on PC-3 prostate; -45.9% (active) in the test with SK-MEL-5 melanoma; 56.4% with EKVX NSCLC; -26.8% (active) in the test on CAKI-1 renal; 0.579% (active) with CCRF-CEM leukemia. In addition, the growth with SR leukemia was 7.04% (active); in the test with RPMI-8226 leukemia, -1.82% (active); in the test with OVCAR-5 ovarian it was 63.6%; with OVCAR-3 ovarian, -96.3% (active); with HS 578T breast it was 30.8%.
As for `C[C@@H]1O[C@@H](O[C@H]2CC[C@@]3(C)[C@H](CCC4[C@@H]3C(O)C[C@]3(C)[C@@H](c5ccc(=O)oc5)CC[C@]43O)C2)[C@H](O)[C@H](O)[C@H]1O` (stereo not given in full), the growth was -97.9% (active) in the test on U251 CNS; -33.3% (active) with PC-3 prostate; -99.6% (active) in the test on SK-MEL-5 melanoma; -58.3% (active) in the test on EKVX NSCLC; -68.7% (active) in the test on CAKI-1 renal; -46.7% (active) in the test on OVCAR-3 ovarian.
`CCOC(=O)C1(c2ccccc2)CCN(CC(=O)c2ccc(NC(C)=O)cc2)CC1`: the growth with K-562 leukemia is 122%; with HT29 colon, 103%; in the test with U251 CNS, 99.2%; with PC-3 prostate it was 86.8%; in the test with SK-MEL-5 melanoma it was 103%; with EKVX NSCLC it was 102%. The growth in the test on CAKI-1 renal is 95.4%; in the test with CCRF-CEM leukemia it was 99.3%; in the test with RPMI-8226 leukemia, 88.3%; in the test on OVCAR-5 ovarian, 100%; in the test with OVCAR-3 ovarian, 128%.
In the case of `COc1cc(NCCCCCN=C(N)N)c2ncccc2c1`, the growth in the test with NCI-H322M lung is 61.4%; in the test on HOP-92 NSCLC it was 66.7%; with NCI-H522 lung, 9.47% (active); in the test on COLO 205 colon, 54.9%; with K-562 leukemia, 16.1%; in the test on HT29 colon it was 62.9%. The growth was 28.1% in the test with U251 CNS; 23.4% with PC-3 prostate; 65.4% in the test with EKVX NSCLC; 104% in the test with CAKI-1 renal; 39.8% in the test on CCRF-CEM leukemia; 33.5% in the test on SR leukemia. Moreover, the growth with OVCAR-5 ovarian is 97.3%; with OVCAR-3 ovarian, 0.151% (active).
As to `CC12CC[C@H](O)C=C1/C(=N/O)CC1C2CCC2(C)C1CC[C@@H]2O` (stereo not given in full), the growth in the test with NCI-H522 lung was 90.1%; with COLO 205 colon, 115%; in the test with HT29 colon, 98%; with U251 CNS, 105%; with SK-MEL-5 melanoma it was 103%; in the test on EKVX NSCLC, 89.6%. Besides, the growth in the test with CAKI-1 renal was 84%; with OVCAR-5 ovarian it was 96.2%; in the test on IGROV1 ovarian, 94.4%.
For the compound `CC(=O)[O][Hg][c]1nc2c(c(=O)n(C)c(=O)n2C)n1C`, the growth is 60.3% with K-562 leukemia; 95.6% with HT29 colon; 88.3% in the test with U251 CNS; 83.5% in the test with CAKI-1 renal; 41.3% in the test with SR leukemia; 102% in the test on RPMI-8226 leukemia. Also, the growth in the test on IGROV1 ovarian was 81%; with OVCAR-3 ovarian, 110%; in the test with HS 578T breast, 105%.
